Growth inhibition data for 8 compounds are collected here from PubChem BioAssay (NCI).

The structures appear in SMILES notation. This is part of a sample that, as a whole, favours compounds with a hit. Of some 79,000 tested, about 15% had one in any assay. Unmarked numbers belong to inactive results. The source made the active and inactive calls. Rule as the data show it: active = growth inhibition above about 70%; inactive = the rest.

This assay can be described thus: NCI Yeast Anticancer Drug Screen. Data for the rad18 strain (AID 177). The following applies: S. cerevisiae rad18 mutant growth inhibition, hits give high values. As to the method: Growth inhibition of yeast strains with defined genetic alterations is measured as a screen for potential anti-cancer activity. Selected strains with alterations in DNA damage repair or cell cycle control were exposed to compounds and growth inhibition was measured relative to vehicle treated controls. The strain used in this assay is rad18

In the case of `CC1C(NNc2ccccc2)Oc2cc3c(cc2C1c1ccccc1O)OCO3` (stereo not given), the growth inhibition was 12% (at 1.2 µM); 94% (active) (at 3.7 µM); 98% (active) (at 11.0 µM); 91% (active) (at 33.0 µM); 92% (active) (at 100.0 µM).

With `CCOC(=O)c1cc([N+](=O)[O-])cc([N+](=O)[O-])c1Sc1ncnc2nc[nH]c12`, the growth inhibition runs as follows: (at 1.2 µM) -18%; (at 3.7 µM) -7%; (at 11.0 µM) 28%; (at 33.0 µM) 81% (active); (at 100.0 µM) 97% (active).

Regarding `CN1Cc2ccccc2/C=C\c2ccccc21`, the growth inhibition was 0% (at 1.2 µM); 2% (at 3.7 µM); 15% (at 11.0 µM); 47% (at 33.0 µM); 78% (active) (at 100.0 µM).

Take `O=C(NC(Nc1ccc(F)c(Cl)c1)(C(F)(F)F)C(F)(F)F)C(C(F)(F)F)C(F)(F)F`: the growth inhibition (at 1.2 µM) is 22%; the growth inhibition (at 3.7 µM) is 14%; the growth inhibition (at 11.0 µM) is 40%; the growth inhibition (at 33.0 µM) was 83% (active); the growth inhibition (at 100.0 µM) is 92% (active).

Turning to `NNc1c(F)c(F)cc(F)c1F`, the growth inhibition (at 1.2 µM) is -9%; the growth inhibition (at 3.7 µM) was -20%; the growth inhibition (at 11.0 µM) was -17%; the growth inhibition (at 33.0 µM) is -20%; the growth inhibition (at 100.0 µM) is 6%.

Regarding `Cn1c(N)nc(-c2ccc(Cl)cc2)c1SSc1c(-c2ccc(Cl)cc2)nc(N)n1C`, the growth inhibition by setting is: (at 1.2 µM) -3%; (at 3.7 µM) -1%; (at 11.0 µM) 34%; (at 33.0 µM) 88% (active); (at 100.0 µM) 94% (active).

Turning to `CC(O)C(O)C(O)C(/C=N\Nc1ccccc1)=N/Nc1ccccc1` (stereo not given), the growth inhibition (at 1.2 µM) is 5%; the growth inhibition (at 3.7 µM) is 9%; the growth inhibition (at 11.0 µM) is 9%; the growth inhibition (at 33.0 µM) is 95% (active); the growth inhibition (at 100.0 µM) is 99% (active).

For the compound `CC[C@@]1(O)C(=O)OCc2c1cc1n(c2=O)Cc2cc3c(CN(C)C)c(O)ccc3nc2-1`, the growth inhibition (at 1.2 µM) was 28%; the growth inhibition (at 3.7 µM) is 23%; the growth inhibition (at 11.0 µM) was 28%; the growth inhibition (at 33.0 µM) was 16%; the growth inhibition (at 100.0 µM) is 9%.
